Source: PubChem BioAssay (NCATS)
Inconclusive results are not listed. The source made the active and inactive calls. Calls come from the whole dose curve; as a rule, active = well fitted inhibition curve with a large enough effect; inconclusive = small, poorly fitted or top-dose-only effect; inactive = flat fitted curve, though single readings scatter.

Assays:
PC49 = assay: qHTS profiling for inhibitors of Plasmodium falciparum proliferation (AID 504749); note: potency is the fitted concentration of half-maximal effect; conditions: P. falciparum in erythrocytes, SYBR Green DNA, 72 h; series mostly up to 28.7 µM
Method in brief: (§1)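 P. falciparum-infected erythrocytes (0.3% parasitemia, 2.5% hematocrit) incubated with compound 72 h at 37 C, 5% CO2. Parasite DNA detected by SYBR Green after lysis, overnight at room temperature; normalised to 0.29 uM artemisinin and DMSO.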

SC27B = assay: as above; conditions: P. falciparum in erythrocytes, SYBR Green DNA, 72 h; series mostly up to 28.7 µM
Method in brief: as §1

TAB109 = assay: as above; conditions: P. falciparum in erythrocytes, SYBR Green DNA, 72 h; series mostly up to 28.7 µM
Method in brief: as §1

TAB113 = assay: as above; conditions: P. falciparum in erythrocytes, SYBR Green DNA, 72 h; series mostly up to 28.7 µM
Method in brief: as §1

TAB165 = assay: as above; conditions: P. falciparum in erythrocytes, SYBR Green DNA, 72 h; series mostly up to 28.7 µM
Method in brief: as §1

CRL-7250 = normal cell line; assay: Cytotoxic Profiling of Annotated Libraries Using Quantitative High-Throughput Screening (AID 1296008); conditions: Five cell lines viability, CellTiter-Glo ATP luminescence, 48-72 h; stronger effect = lower value; for max response: % is set by controls: 0 for no effect and ±100 for the full control effect
Method in brief: (§2)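 Cells exposed to compounds for 48 or 72 hr at 37 degrees Celsius. Viability read as ATP-coupled luminescence with CellTiter-Glo after 10 min at room temperature.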

HEK293 = assay: as above; conditions: Five cell lines viability, CellTiter-Glo ATP luminescence, 48-72 h; stronger effect = lower value
Method in brief: as §2

HaCat [1] = assay: as above; conditions: Five cell lines viability, CellTiter-Glo ATP luminescence, 48-72 h; stronger effect = lower value
Method in brief: as §2

KB-3-1 = assay: as above; conditions: Five cell lines viability, CellTiter-Glo ATP luminescence, 48-72 h, stronger effect = lower value
Method in brief: as §2

NIH3T3 [2] = assay: as above; conditions: Five cell lines viability, CellTiter-Glo ATP luminescence, 48-72 h; stronger effect = lower value
Method in brief: as §2

HACAT [3] = assay: qHTS assay to identify novel small-molecules to repurpose for Merkel cell carcinoma treatment (AID 1296009); conditions: MCC and control cell lines, CellTiter-Glo viability, 72 h; at 44.8 µM (top of the series) unless noted
Method in brief: (§3)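 Cells were treated for 72 hr at 37 degree celsius with compounds in 8- or 11-point dose response. Viability was read by CellTiter-Glo luminescence, normalized to no-cell (cytotoxicity) and DMSO controls.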

MCC-13 = assay: as above; conditions: MCC and control cell lines, CellTiter-Glo viability, 72 h; series mostly up to 46 µM
Method in brief: as §3

MCC-26 = assay: as above; conditions: MCC and control cell lines, CellTiter-Glo viability, 72 h; series mostly up to 46 µM
Method in brief: as §3

MKL-1 = assay: as above; conditions: MCC and control cell lines, CellTiter-Glo viability, 72 h; series mostly up to 46 µM
Method in brief: as §3

MKL-2 = assay: as above; conditions: MCC and control cell lines, CellTiter-Glo viability, 72 h; series mostly up to 46 µM
Method in brief: as §3

NIH3T3 [4] = assay: as above; conditions: MCC and control cell lines, CellTiter-Glo viability, 72 h; at 44.8 µM (top of the series) unless noted
Method in brief: as §3

UISO = assay: as above; conditions: MCC and control cell lines, CellTiter-Glo viability, 72 h; series mostly up to 46 µM
Method in brief: as §3

WaGa = assay: as above; conditions: MCC and control cell lines, CellTiter-Glo viability, 72 h; series mostly up to 46 µM
Method in brief: as §3

HEK293T = assay: as above; conditions: MCC and control cell lines, CellTiter-Glo viability, 72 h; at 44.8 µM (top of the series) unless noted
Method in brief: as §3

W2 = assay: qHTS profiling for inhibitors of Plasmodium falciparum proliferation (AID 504749); note: potency is the fitted concentration of half-maximal effect; conditions: P. falciparum in erythrocytes, SYBR Green DNA, 72 h; series mostly up to 28.7 µM
Method in brief: as §1
Note: nearly all actives have a fitted effect of over 60% in size.

O=C(O)c1cc(=O)c2ccccc2o1
inactive: Potency (PC49) | Potency (SC27B) | Potency (TAB109) | Potency (TAB113) | Potency (TAB165) | max response (CRL-7250) 2.58% | max response (HEK293) -0.978% | outcome (HaCat [1]) | max response (KB-3-1) -5.78% | outcome (NIH3T3 [2]) | outcome (HACAT [3]) | outcome (MCC-13) | outcome (MCC-26) | outcome (MKL-1) | outcome (MKL-2) | outcome (NIH3T3 [4]) | outcome (UISO) | outcome (WaGa)

CCN[C@H]1CN(CCCOC)S(=O)(=O)c2sc(S(N)(=O)=O)cc21
inactive: max response (CRL-7250) 2.64% | max response (HEK293) -2.35% | outcome (HaCat [1]) | max response (KB-3-1) 14.5% | outcome (NIH3T3 [2]) | outcome (HACAT [3]) | outcome (MCC-13) | outcome (MCC-26) | outcome (MKL-1) | outcome (MKL-2) | outcome (NIH3T3 [4]) | outcome (UISO) | outcome (WaGa)

CCCCCOC(=O)Nc1nc(=O)n([C@@H]2O[C@H](C)[C@@H](O)[C@H]2O)cc1F
inactive: outcome (CRL-7250) | outcome (HEK293) | outcome (HaCat [1]) | max response (KB-3-1) -8.69% | max response (NIH3T3 [2]) 3.66% | outcome (HACAT [3]) | outcome (HEK293T) | outcome (MCC-13) | outcome (MCC-26) | outcome (MKL-1) | outcome (MKL-2) | outcome (UISO) | outcome (WaGa)

Cc1cc(O)cc(C)c1Cl
inactive: Potency (SC27B) | max response (CRL-7250) -1.3% | outcome (HEK293) | outcome (HaCat [1]) | max response (KB-3-1) 4.13% | max response (NIH3T3 [2]) 1.17% | outcome (HACAT [3]) | outcome (HEK293T) | outcome (MCC-13) | outcome (MCC-26) | outcome (MKL-1) | outcome (MKL-2) | outcome (UISO) | outcome (WaGa)
active: Potency (W2) 7.57 µM

C[n+]1ccccc1/C=N/O
inactive: max response (CRL-7250) -2.33% | max response (HEK293) -5.72% | outcome (HaCat [1]) | max response (KB-3-1) -1.46% | outcome (NIH3T3 [2]) | outcome (HACAT [3]) | outcome (MCC-13) | outcome (MCC-26) | outcome (MKL-1) | outcome (MKL-2) | outcome (NIH3T3 [4]) | outcome (UISO) | outcome (WaGa)

COc1ccc2cc(CCC(C)=O)ccc2c1
inactive: Potency (PC49) | Potency (SC27B) | Potency (TAB109) | Potency (TAB113) | Potency (TAB165) | Potency (W2) | outcome (CRL-7250) | outcome (HEK293) | outcome (HaCat [1]) | max response (KB-3-1) -1.62% | max response (NIH3T3 [2]) -0.0731% | outcome (HACAT [3]) | outcome (HEK293T) | outcome (MCC-13) | outcome (MCC-26) | outcome (MKL-1) | outcome (MKL-2) | outcome (UISO) | outcome (WaGa)

CC(=O)Oc1cccc(O)c1
inactive: Potency (PC49) | Potency (SC27B) | Potency (TAB109) | Potency (TAB113) | Potency (TAB165) | Potency (W2) | max response (CRL-7250) 2.6% | max response (HEK293) 2.67% | outcome (HaCat [1]) | max response (KB-3-1) -9.73% | outcome (NIH3T3 [2]) | outcome (HACAT [3]) | outcome (MCC-13) | outcome (MCC-26) | outcome (MKL-1) | outcome (MKL-2) | outcome (NIH3T3 [4]) | outcome (UISO) | outcome (WaGa)

CC(=O)Nc1ccccc1
inactive: Potency (PC49) | Potency (SC27B) | Potency (TAB109) | Potency (TAB113) | Potency (TAB165) | Potency (W2) | max response (CRL-7250) 2.87% | max response (HEK293) -7.78% | outcome (HaCat [1]) | max response (KB-3-1) 12.7% | outcome (NIH3T3 [2]) | outcome (HACAT [3]) | outcome (MCC-13) | outcome (MCC-26) | outcome (MKL-1) | outcome (MKL-2) | outcome (NIH3T3 [4]) | outcome (UISO) | outcome (WaGa)

CCC(C)(CN(C)C)OC(=O)c1ccccc1 (centres undefined)
inactive: max response (CRL-7250) -17.5% | outcome (HEK293) | outcome (HaCat [1]) | max response (KB-3-1) 0.865% | max response (NIH3T3 [2]) -14.8% | outcome (HACAT [3]) | outcome (HEK293T) | outcome (MCC-13) | outcome (MCC-26) | outcome (MKL-1) | outcome (MKL-2) | outcome (UISO) | outcome (WaGa)

CN1C(=O)CC(c2ccccc2)C1=O (centres undefined)
inactive: max response (CRL-7250) 1.89% | max response (HEK293) -5.41% | outcome (HaCat [1]) | max response (KB-3-1) 0.936% | outcome (NIH3T3 [2]) | outcome (HACAT [3]) | outcome (MCC-13) | outcome (MCC-26) | outcome (MKL-1) | outcome (MKL-2) | outcome (NIH3T3 [4]) | outcome (UISO) | outcome (WaGa)

Cc1c(NC(=O)c2cccnc2)c(=O)n(-c2ccccc2)n1C
inactive: Potency (PC49) | Potency (SC27B) | Potency (TAB109) | Potency (TAB113) | Potency (TAB165) | Potency (W2) | max response (CRL-7250) -9.05% | max response (HEK293) 0.504% | outcome (HaCat [1]) | max response (KB-3-1) -0.639% | outcome (NIH3T3 [2]) | outcome (HACAT [3]) | outcome (MCC-13) | outcome (MCC-26) | outcome (MKL-1) | outcome (MKL-2) | outcome (NIH3T3 [4]) | outcome (UISO) | outcome (WaGa)

O=C(O)Cn1c(C(=O)Nc2nc(-c3ccccc3Cl)cs2)cc2ccccc21
inactive: Potency (PC49) | Potency (SC27B) | Potency (TAB109) | Potency (TAB113) | Potency (TAB165) | Potency (W2) | outcome (CRL-7250) | max response (HEK293) -5.16% | outcome (HaCat [1]) | max response (KB-3-1) -7.98% | outcome (NIH3T3 [2]) | outcome (HACAT [3]) | outcome (MCC-13) | outcome (MCC-26) | outcome (MKL-1) | outcome (MKL-2) | outcome (NIH3T3 [4]) | outcome (UISO) | outcome (WaGa)

C/C(=C(\CCO)SS/C(CCO)=C(\C)N(C=O)Cc1cnc(C)nc1N)N(C=O)Cc1cnc(C)nc1N
inactive: outcome (CRL-7250) | max response (HEK293) -0.967% | outcome (HaCat [1]) | max response (KB-3-1) -5.06% | max response (NIH3T3 [2]) -2.04% | outcome (HACAT [3]) | outcome (MCC-13) | outcome (MCC-26) | outcome (MKL-1) | outcome (MKL-2) | outcome (UISO) | outcome (WaGa)

CC(=O)N[C@@H](CC(C)C)C(=O)O
inactive: max response (CRL-7250) -9.67% | max response (HEK293) -5.66% | outcome (HaCat [1]) | max response (KB-3-1) -12.6% | max response (NIH3T3 [2]) -1.86% | outcome (HACAT [3]) | outcome (MCC-13) | outcome (MCC-26) | outcome (MKL-1) | outcome (MKL-2) | outcome (UISO) | outcome (WaGa)

C=CCOc1ccccc1OCC(O)CNC(C)C (centres undefined)
inactive: max response (CRL-7250) -3.74% | max response (HEK293) 3.92% | outcome (HaCat [1]) | max response (KB-3-1) -1.61% | max response (NIH3T3 [2]) 4.04% | outcome (HACAT [3]) | outcome (MCC-13) | outcome (MCC-26) | outcome (MKL-1) | outcome (MKL-2) | outcome (UISO) | outcome (WaGa)
